Results from PubChem BioAssay (NCATS).
Results filed as inconclusive are left out. Calls of active or inactive are those of the source. Unless noted, calls come from the whole dose curve; as a rule, active = well fitted curve in the direction sought with a large enough effect; inconclusive = small, poorly fitted or top-dose-only effect, or another doubt; inactive = no such curve, though single readings can be large; an effect the other way counts as inactive or inconclusive.

Experiments:
[1] = qHTS assay for small molecule antagonists of peroxisome proliferator-activated receptor delta signaling (AID 588535; active = well fitted inhibition curve with a large enough effect in the signal ratio, with a control signal flat, not every such curve was filed as active; the % refers to the signal ratio;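 for max response: cells co-treated with a PPAR-delta agonist as stimulator during compound exposure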); settings: HEK293T PPARd-UAS-bla, beta-lactamase FRET ratio, 18 h; 460 nm channel
In short: (§1)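 Compounds tested in titration on PPAR-delta-UAS-bla HEK293T cells grown in charcoal/dextran-stripped serum (2%); beta-lactamase activity read via CCF4 emission at 460 and 530 nm.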

[2] = biological target: Peroxisome proliferator-activated receptor delta (Homo sapiens) (UniProt Q03181); experiment: as above; settings: HEK293T PPARd-UAS-bla, beta-lactamase FRET ratio, 18 h; series mostly up to 76.7 µM
Sequence of Peroxisome proliferator-activated receptor delta (Homo sapiens) (Q03181 whole entry, looked up): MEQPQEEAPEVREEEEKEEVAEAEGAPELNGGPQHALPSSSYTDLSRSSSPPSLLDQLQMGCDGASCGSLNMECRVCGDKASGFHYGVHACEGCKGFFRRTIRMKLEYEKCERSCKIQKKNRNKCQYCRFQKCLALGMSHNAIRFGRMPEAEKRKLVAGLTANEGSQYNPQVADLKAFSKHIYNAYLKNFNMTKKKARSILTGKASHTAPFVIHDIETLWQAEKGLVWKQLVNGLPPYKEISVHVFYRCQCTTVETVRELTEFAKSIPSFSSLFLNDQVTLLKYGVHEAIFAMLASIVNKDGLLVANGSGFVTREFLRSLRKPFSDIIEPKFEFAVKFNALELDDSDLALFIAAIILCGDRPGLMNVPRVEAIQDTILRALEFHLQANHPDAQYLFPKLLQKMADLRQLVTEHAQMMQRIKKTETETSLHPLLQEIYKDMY
In short: as §1

[3] = biological target: Vitamin D3 receptor (Homo sapiens) (UniProt P11473); experiment: qHTS assay for small molecule antagonists of vitamin D receptor signaling (AID 588541; calls by dose curve;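 note: receptor activated by calcitriol during compound treatment; % is set by controls: 0 for no effect and ±100 for the full control effect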); settings: HEK293T VDR-UAS-bla, beta-lactamase ratio, antagonist mode; series mostly up to 76.7 µM
Sequence of Vitamin D3 receptor (Homo sapiens) (P11473 whole entry, looked up): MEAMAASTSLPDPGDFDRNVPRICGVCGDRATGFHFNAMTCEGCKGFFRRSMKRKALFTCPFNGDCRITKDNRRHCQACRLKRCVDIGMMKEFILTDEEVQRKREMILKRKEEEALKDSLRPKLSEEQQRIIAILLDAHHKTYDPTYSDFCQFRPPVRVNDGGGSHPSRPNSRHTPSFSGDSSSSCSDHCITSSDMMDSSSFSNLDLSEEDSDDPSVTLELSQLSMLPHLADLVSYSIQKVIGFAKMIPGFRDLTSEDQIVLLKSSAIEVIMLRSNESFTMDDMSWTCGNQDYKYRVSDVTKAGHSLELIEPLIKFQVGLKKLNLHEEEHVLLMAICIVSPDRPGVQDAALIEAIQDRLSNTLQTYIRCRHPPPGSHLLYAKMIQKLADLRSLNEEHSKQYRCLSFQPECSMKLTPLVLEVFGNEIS
In short: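 VDR-UAS-bla HEK293T cells (2000/well, 2% charcoal-stripped FBS) were treated with titrated compounds plus 1-alpha,25-dihydroxyvitamin D3 (50 nM or 3 nM final) for 16 h at 37 C. CCF4 beta-lactamase fluorescence was read; Hill fits gave IC50.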

[4] = biological target: Vitamin D3 receptor (Homo sapiens) (UniProt P11473); experiment: qHTS assay for small molecule agonists of vitamin D receptor signaling (AID 588543; calls by dose curve;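 note: 0% = DMSO basal and 100% = reference agonist control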); settings: HEK293T VDR-UAS-bla, beta-lactamase ratio, 16 h; series mostly up to 76.8 µM
In short: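 GeneBLAzer VDR-UAS-bla HEK293T cells in 2% charcoal-stripped FBS medium were dosed with compound titrations for 16 h at 37 °C; CCF4 β-lactamase readout (405 nm ex, 460/530 nm em). EC50 and efficacy from Hill fits, normalized to 50 nM calcitriol (100%) and DMSO (0%).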

[5] = qHTS assay for small molecule agonists of retinoid X receptor alpha signaling (AID 588544; calls by dose curve;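 for activation: 0% = DMSO basal wells and 100% = reference agonist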); settings: HEK293T RXRa-UAS-bla, beta-lactamase reporter, 18 h; 530 nm emission
[6] = biological target: Retinoic acid receptor RXR-alpha (Homo sapiens) (UniProt P19793); experiment: as above; settings: HEK293T RXRa-UAS-bla, beta-lactamase reporter, 18 h; series mostly up to 76.7 µM
Sequence of Retinoic acid receptor RXR-alpha (Homo sapiens) (P19793 whole entry, looked up): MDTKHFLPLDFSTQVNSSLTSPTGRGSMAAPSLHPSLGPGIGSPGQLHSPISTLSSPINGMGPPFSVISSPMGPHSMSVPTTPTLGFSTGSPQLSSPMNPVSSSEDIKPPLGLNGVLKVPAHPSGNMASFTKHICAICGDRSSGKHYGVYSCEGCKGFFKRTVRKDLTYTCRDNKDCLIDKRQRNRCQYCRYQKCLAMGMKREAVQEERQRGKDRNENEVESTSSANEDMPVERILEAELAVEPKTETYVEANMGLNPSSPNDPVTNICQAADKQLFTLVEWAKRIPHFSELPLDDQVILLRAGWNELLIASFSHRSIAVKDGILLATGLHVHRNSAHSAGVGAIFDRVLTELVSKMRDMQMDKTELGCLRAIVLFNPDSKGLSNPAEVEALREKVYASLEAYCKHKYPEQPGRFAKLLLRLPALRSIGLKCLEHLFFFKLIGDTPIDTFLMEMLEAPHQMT

[7] = biological target: Thyroid hormone receptor beta (Homo sapiens) (UniProt P10828); experiment: qHTS assay for small molecule agonists of thyroid hormone receptor beta signaling (AID 588545; calls by dose curve); settings: TR-UAS-bla GripTite HEK 293, beta-lactamase ratio, agonist mode, 18 h; series mostly up to 76.7 µM
Sequence of Thyroid hormone receptor beta (Homo sapiens) (P10828 whole entry, looked up): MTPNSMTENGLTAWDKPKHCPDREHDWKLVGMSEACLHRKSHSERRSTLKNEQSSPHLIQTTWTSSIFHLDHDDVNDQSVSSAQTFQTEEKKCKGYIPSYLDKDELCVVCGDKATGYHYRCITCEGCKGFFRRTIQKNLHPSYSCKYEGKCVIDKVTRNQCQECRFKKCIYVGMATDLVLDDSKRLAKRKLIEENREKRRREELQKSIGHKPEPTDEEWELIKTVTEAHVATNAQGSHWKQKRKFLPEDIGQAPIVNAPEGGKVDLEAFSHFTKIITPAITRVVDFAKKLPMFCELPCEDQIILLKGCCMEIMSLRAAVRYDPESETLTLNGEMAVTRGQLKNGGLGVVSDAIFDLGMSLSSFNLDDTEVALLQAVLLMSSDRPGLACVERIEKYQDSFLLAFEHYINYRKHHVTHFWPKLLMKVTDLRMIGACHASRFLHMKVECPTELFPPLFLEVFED
In short: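 HEK 293 TR-UAS-bla; agonist mode; 18 hrs, 37 C; CCF4, ex 405/em 460 and 530 nm; norm. T3 10 nM = 100%, DMSO = 0%; Hill fit → EC50, efficacy.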

[8] = qHTS assay for small molecule antagonists of retinoid X receptor alpha signaling (AID 588546; active = well fitted inhibition curve with a large enough effect in the signal ratio, with a control signal flat, not every such curve was filed as active; the % refers to the signal ratio;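 note: cells stimulated with 9-cis-retinoic acid as agonist; % is set by controls: 0 for no effect and ±100 for the full control effect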); settings: HEK293T RXRa-UAS-bla, beta-lactamase ratio, antagonist mode; measured here: W530 green channel, cytotoxicity proxy
In short: (§2)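 Beta-lactamase reporter inhibition, read as CCF4 fluorescence ratio (ex 405, em 460/530 nm) after 2 h at RT. HEK293T UAS-bla cells, 2500/well, were stimulated with 9-cis-RA at 500 or 100 nM final alongside test compound for 18 h at 37 C.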

[9] = biological target: Retinoic acid receptor RXR-alpha (Homo sapiens) (UniProt P19793); experiment: as above; settings: HEK293T RXRa-UAS-bla, beta-lactamase ratio, antagonist mode
In short: as §2

[10] = qHTS assay for small molecule activators of the p53 signaling pathway (AID 651743; active = well fitted activation curve with a large enough effect in the signal ratio, not every such curve was filed as active; the % refers to the signal ratio; note: % of control where 0% means no effect); settings: HCT-116 p53RE-bla, beta-lactamase FRET ratio, 16 h; activation: stronger effect = higher value
In short: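 Here HCT-116 cells with an integrated p53-responsive beta-lactamase gene were incubated with compounds (16 hours, 37 C) after a 5-hour plating period; beta-lactamase activity was detected as fluorescence intensity via B/G FRET substrate.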

[11] = qHTS assay for small molecule activators of the nuclear factor-kappa B (NF-kB) signaling pathway (AID 651749; active = well fitted activation curve with a large enough effect in the signal ratio; the % refers to the signal ratio; note: % of control where 0% means no effect); settings: NF-kB-bla ME-180 cells, beta-lactamase FRET ratio, 16 h; activation: stronger effect = higher value
In short: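 Beta-lactamase reporter expression, controlled by NF-kB response elements in ME-180 cells, was quantified fluorometrically via FRET disruption; cells at 2,000/well had been incubated with 23 nL test compound for 16 hr.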

[12] = qHTS assay for environmental chemicals that activate the Aryl hydrocarbon Receptor (AhR) signaling pathway (AID 651777); settings: 1A2-DRE human hepatoma cells, luciferase, 24 h; activation: stronger effect = higher value; note: % of control where 0% means no effect; nearly all actives have a fitted effect of over 15% in size
In short: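 Quantitative HTS in stably transfected human liver-derived cells whose luciferase gene sits downstream of the CYP1A2 promoter and dioxin response element. After 24 hr exposure at 37 C, One-Glo luminescence was measured.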

[13] = biological target: Peroxisome proliferator-activated receptor alpha (Homo sapiens) (UniProt Q07869); experiment: qHTS assay for small molecule agonists of the peroxisome proliferator-activated receptor alpha (PPARalpha) signaling pathway (AID 651778); settings: PathHunter PPARalpha complementation, chemiluminescence, 6 h; max response: stronger effect = higher value; note: % of control where 0% means no effect
Sequence of Peroxisome proliferator-activated receptor alpha (Homo sapiens) (Q07869 whole entry, looked up): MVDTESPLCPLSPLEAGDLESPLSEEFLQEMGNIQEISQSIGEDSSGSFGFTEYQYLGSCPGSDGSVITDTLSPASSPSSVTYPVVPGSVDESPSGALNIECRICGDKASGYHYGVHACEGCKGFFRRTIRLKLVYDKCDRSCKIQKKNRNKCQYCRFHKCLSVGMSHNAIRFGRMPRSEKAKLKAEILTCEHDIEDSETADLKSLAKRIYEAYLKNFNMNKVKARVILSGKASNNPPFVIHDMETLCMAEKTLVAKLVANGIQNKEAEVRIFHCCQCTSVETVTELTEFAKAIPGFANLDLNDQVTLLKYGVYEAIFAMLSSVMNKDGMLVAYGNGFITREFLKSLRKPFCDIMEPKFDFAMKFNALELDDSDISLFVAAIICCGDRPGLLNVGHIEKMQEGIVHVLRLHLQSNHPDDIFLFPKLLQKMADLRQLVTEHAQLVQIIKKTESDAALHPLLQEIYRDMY
In short: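 Cells plated at 2,000/well and held overnight at 37 C, 5% CO2, then compound added by pin tool for 6 hr; after PathHunter detection reagent and 60 min at room temperature, chemiluminescence from enzyme complementation was read.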

[14] = qHTS assay for small molecule agonists of the antioxidant response element (ARE) signaling pathway measured by Nrf2-dependant transcriptional activity - cell viability counter screen (AID 720653; active = well fitted curve in the direction sought with a large enough effect in the repeat runs; an effect the other way counts as inactive or inconclusive; note: % is set by controls: 0 for no effect and ±100 for the full control effect); settings: ARE-bla HepG2 viability, CellTiter-Glo ATP luminescence, 16 h; max response: stronger effect = lower value
In short: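 ARE-bla HepG2 cells (2,000/well) rested 5 hrs at 37C/5% CO2, then exposed to compounds in DMSO for 16 hrs. Viability was read in the same wells as intracellular ATP by luminescence, 30 min at room temperature after reagent addition.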

[15] = qHTS assay for cell viability of HEK293 cells (AID 743288); settings: ATP luminescence (CellTiter-Glo), 18 h; max response: stronger effect = lower value; note: % is set by controls: 0 for no effect and ±100 for the full control effect; nearly all actives have a fitted effect of over 50% in size
In short: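 After 18 h compound exposure at 37 C, parental HEK293 cells (2,000/well) are lysed with CellTiter-Glo and luminescence is read following 30 min at room temperature.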

[16] = biological target: Nuclear receptor subfamily 1 group I member 2 (Rattus norvegicus) (UniProt Q9R1A7); experiment: qHTS assay for small molecule activators of the rat pregnane X receptor (rPXR) signaling pathway (AID 651751; call rule not given here; note: 0% is about no effect); settings: rPXR reporter cells, luciferase (One-Glo), 24 h
Sequence of Nuclear receptor subfamily 1 group I member 2 (Rattus norvegicus) (Q9R1A7 whole entry, looked up): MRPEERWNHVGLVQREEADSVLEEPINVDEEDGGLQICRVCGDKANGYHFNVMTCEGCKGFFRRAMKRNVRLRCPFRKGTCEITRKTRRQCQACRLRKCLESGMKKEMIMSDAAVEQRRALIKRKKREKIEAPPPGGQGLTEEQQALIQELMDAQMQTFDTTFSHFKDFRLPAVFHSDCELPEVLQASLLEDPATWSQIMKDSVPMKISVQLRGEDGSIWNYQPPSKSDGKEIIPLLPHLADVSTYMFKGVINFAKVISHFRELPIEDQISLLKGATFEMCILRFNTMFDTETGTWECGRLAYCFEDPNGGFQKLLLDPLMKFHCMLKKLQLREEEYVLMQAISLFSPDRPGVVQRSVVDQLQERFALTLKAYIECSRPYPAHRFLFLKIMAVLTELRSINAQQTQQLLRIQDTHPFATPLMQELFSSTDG

[17] = biological target: Thyroid hormone receptor beta (Homo sapiens) (UniProt P10828); experiment: qHTS assay for small molecule antagonists of thyroid hormone receptor beta signaling (AID 588547; active = well fitted inhibition curve with a large enough effect in the signal ratio, with a control signal flat, not every such curve was filed as active; the % refers to the signal ratio;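 note: cells stimulated with 0.4 nM T3 agonist during compound exposure; % is set by controls: 0 for no effect and ±100 for the full control effect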); settings: TR-UAS-bla HEK293, beta-lactamase ratio, antagonist mode, 18 h
In short: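 TR-UAS-bla GripTite HEK293 cells in 2% charcoal/dextran FBS medium were preincubated 4 h at 37 C, given compound (0.59 nM to 92 uM) plus 0.4 nM T3 (final) for 18 h, then CCF4 for 2 h at RT; Hill fit gave IC50.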

[18] = qHTS assay for small molecule agonists of the antioxidant response element (ARE) signaling pathway measured by Nrf2-dependant transcriptional activity (AID 720636; active = well fitted curve in the direction sought with a large enough effect in the repeat runs; an effect the other way counts as inactive or inconclusive; note: % of control where 0% means no effect); settings: ARE-luc HepG2, Nrf2 luciferase reporter, 16 h; series mostly up to 92.4 µM
In short: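 Quantitative HTS format in HepG2 cells stably expressing an ARE-luciferase reporter; 16 hr compound treatment at 37 C, luciferase signal detected with ONE-Glo.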

[19] = qHTS assay for cell viability of the p53RE-bla HCT-116 cell line (AID 743292); settings: p53RE-bla HCT-116 viability, ATP luminescence, 16 h; series mostly up to 95 µM; note: % is set by controls: 0 for no effect and ±100 for the full control effect; nearly all actives have a fitted effect of over 55% in size
In short: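 Viability of compound-treated p53RE-bla HCT-116 cells is taken from ATP-dependent luciferase luminescence. Treatment lasts 16 h at 37 C after a 5 h settling period; detection follows 30 min at room temperature.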

[20] = qHTS assay for small molecule activators of the human pregnane X receptor (PXR) signaling pathway (AID 720659; call rule not given here; note: 0% is about no effect); settings: DPX-2 HepG2 CYP3A4-luciferase, 24 h; series mostly up to 92.3 µM

Compound | max response [1] [%] | Potency [2] | Potency [3] | outcome [4] | max response [5] [%] | Potency [6] | Potency [7] | max response [8] [%] | max response [9] | activation [10] | activation [11] | activation [12] | max response [13] | max response [14] | max response [15] | max response [16] | activity change % (negative = inhibition) [17] | Potency [18] | Potency [19] | outcome [20]
O=c1n(CCO)c(=O)n(CCO)c(=O)n1CCO | 3.67 | inactive | inactive | inactive | -13.7 | inactive | inactive | -6.53 | 2.33% (inactive) | 3.11% (inactive) | 4.3% (inactive) | 0.674% (inactive) | 0.0492% (inactive) | -11.6% (inactive) | -6.36% (inactive) | -0.84% (inactive) |  |  |  | 
CCCCC(CC)COP(=O)(O)OCC(CC)CCCC (stereo not given) | -17.6 | inactive | inactive | inactive |  |  | inactive | -7.8 | -10.6% (inactive) |  |  | -0.89% (inactive) |  | -10.7% (inactive) | -5.86% (inactive) | 0.935% (inactive) | -4.02% (inactive) | inactive | inactive | 
CCO[Si](CCC#N)(OCC)OCC |  |  |  |  | -7.96 | inactive | inactive | -13.6 | -7.94% (inactive) |  | 0.629% (inactive) |  | -0.819% (inactive) | -7.54% (inactive) | -14.2% (inactive) | -1.9% (inactive) | 18.5% (inactive) | inactive | inactive | inactive
C[C@]12CCC(=O)C=C1CC[C@@H]1[C@@H]2[C@@H](O)C[C@]2(C=O)[C@@H](C(=O)CO)CC[C@@H]12 |  |  | inactive |  | 19.7 | inactive |  | -18.8 | 1.07% (inactive) | -0.611% (inactive) | -3.08% (inactive) | -0.37% (inactive) | 0.506% (inactive) | -8.31% (inactive) | -8.63% (inactive) | -0.971% (inactive) | 7.91% (inactive) | inactive | inactive | inactive
